Sampled rows, rich in hits. Any-hit rate of the full collection: about 1.8%.
LYPLA2 inh: LYPLA2 inhibitors, primary screen, counter-screen for PME1 inhibitor project, biochemical, fluorescence polarization, FP-Rh probe ABPP; AID 2177, 2009; recombinant LYPLA2; actives 0.38% (n = 320,000); Acyl-protein thioesterase 2 (Homo sapiens), O95372; inhibition, % at 5.9 µM;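 active = inhibition above the screen-wide mean plus 3 SD, limit set per campaign, cut at about 26% in these data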
GSTO1 counter: inhibitors of recombinant GSTO1, primary screen, counter-screen for RBBP9 inhibitor project, biochemical, fluorescence polarization; activity-based probe fluorescence polarization; actives 1.1% (n = 300,000); inhibition, % at 5.96 µM; Glutathione S-transferase omega-1 (Homo sapiens), P78417;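 active = inhibition above the campaign mean inhibition plus 3 SD, cut at about 35% in these data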
Target sequence (P78417 whole entry, looked up): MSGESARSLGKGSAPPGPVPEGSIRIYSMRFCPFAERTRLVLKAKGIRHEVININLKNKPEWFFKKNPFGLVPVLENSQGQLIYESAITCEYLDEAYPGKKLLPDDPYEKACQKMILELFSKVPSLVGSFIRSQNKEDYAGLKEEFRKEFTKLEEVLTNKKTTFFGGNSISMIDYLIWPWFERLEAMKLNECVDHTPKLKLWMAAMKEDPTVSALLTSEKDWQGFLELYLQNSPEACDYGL
LYPLA1 counter: LYPLA1 inhibitors, primary screen, counter-screen for PME1 inhibitor project, biochemical, fluorescence polarization, FP-Rh probe ABPP. actives 0.16% (n = 320,000). recombinant LYPLA1. inhibition, % at 5.9 µM. Acyl-protein thioesterase 1 (Homo sapiens), O75608. AID 2174, 2009;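 active = inhibition above the mean of all tested compounds plus 3 SD, set per campaign, cut at about 14% in these data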;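 also: inhibitors block serine hydrolase probe labeling of LYPLA1 so polarization falls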
Fam108B counter: mouse Fam108B serine hydrolase inhibitors, primary screen, counter-screen for RBBP9 inhibitor project, biochemical, fluorescence polarization; recombinant Fam108B, FP-Rh probe fluorescence polarization; inhibition, % at 9.51 µM; actives 0.33% (n = 300,000); AID 1947, 2009;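 active = inhibition above the screen mean inhibition plus 3 SD, computed separately per campaign, cut at about 18% in these data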;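 also: inhibitors lower polarization as less probe binds the enzyme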
PAD4 inh: human PAD4 inhibitors, primary screen, biochemical, fluorescence polarization, 1536-well format; Protein-arginine deiminase type-4 (Homo sapiens), Q9UM07; AID 485272, 2010; inhibition, % at 6.36 µM; actives 0.41% (n = 330,000); recombinant PAD4, RCA probe fluorescence polarization;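 active = percent inhibition above a cutoff equal to the mean of all tested compounds plus 3 SD, cut at about 15% in these data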
PME-1 primary: PME-1 inhibitors via competitive probe labeling, primary screen, biochemical, fluorescence polarization, FP-Rh probe, HTS; recombinant PME-1; actives 0.53% (n = 320,000); inhibition, % at 5.9 µM;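 active = inhibition above the campaign mean of all compounds plus 3 SD, cut at about 26% in these data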;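 also: competitive labeling of PME-1 active site by serine hydrolase directed probe; inhibitors block probe labeling so polarization falls and inhibition rises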
Target sequence (Q9Y570 whole entry, looked up): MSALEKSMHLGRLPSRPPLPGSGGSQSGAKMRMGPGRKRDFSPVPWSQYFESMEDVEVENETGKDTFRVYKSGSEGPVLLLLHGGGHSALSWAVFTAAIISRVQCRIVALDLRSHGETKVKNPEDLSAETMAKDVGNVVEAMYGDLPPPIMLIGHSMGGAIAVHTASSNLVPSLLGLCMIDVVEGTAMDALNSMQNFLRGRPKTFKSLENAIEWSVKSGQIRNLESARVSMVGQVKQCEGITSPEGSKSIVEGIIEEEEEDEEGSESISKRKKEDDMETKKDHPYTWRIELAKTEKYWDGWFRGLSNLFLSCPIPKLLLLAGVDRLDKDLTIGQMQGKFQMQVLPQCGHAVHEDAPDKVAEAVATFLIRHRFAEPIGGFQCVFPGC
LYPLA1 conf: LYPLA1 inhibitors, retest, confirmation, counter-screen for PME1 inhibitor project, biochemical, fluorescence polarization, FP-Rh probe ABPP; shares compounds with LYPLA1 counter; recombinant LYPLA1; inhibition, % at 5.9 µM; actives 69% (n = 480);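 active = mean inhibition across replicates above the hit cutoff set in the primary screen, cut at about 15% in these data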;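 also: loss of FP-Rh probe labeling of LYPLA1 seen as lower polarization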
LYPLA2 confirm: LYPLA2 inhibitors, retest, confirmation, counter-screen for PME1 inhibitor project, biochemical, fluorescence polarization, FP-Rh probe ABPP; shares compounds with LYPLA2 inh; recombinant LYPLA2; inhibition, % at 5.9 µM; actives 72% (n = 1,100); AID 2232, 2010;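 active = mean inhibition across replicates above the hit cutoff set in the primary screen, cut at about 26% in these data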;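 also: blocked labeling of the enzyme by serine hydrolase FP-Rh probe lowers polarization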
LYPLA2 ABPP: LYPLA2 inhibitors in proteome, late-stage follow-up, gel-based competitive ABPP, fluorescence, assay provider. shares compounds with LYPLA2 inh. rhLYPLA2 in mouse brain proteome, gel ABPP FP-Rh. inhibition, % at 20 µM. actives 30% (n = 150);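 active = inhibition of LYPLA2 enzyme probe labeling above about 50%, limit read from the data; inactive = inhibition below that limit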;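 also: loss of FP-Rh probe labeling of the LYPLA2 gel band measured as band density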
PAD4 FP conf: human PAD4 inhibitors, confirmation, biochemical, fluorescence polarization; shares compounds with PAD4 inh; AID 488796, 2010; actives 28% (n = 1,200); inhibition, % at 6.36 µM; recombinant PAD4, RCA probe fluorescence polarization;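 active = mean inhibition across replicates above the hit cutoff set by the earlier primary screen, cut at about 15% in these data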;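 also: inhibitors block active-site labeling by the probe so polarization falls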
Hits are given with their value; i = inactive; nt = not tested or not shown.

SMILES	LYPLA2 inh	GSTO1 counter	LYPLA1 counter	Fam108B counter	PAD4 inh	PME-1 primary	LYPLA2 confirm	others
CC1(C)Cc2c(sc3[nH]c(=S)[nH]c(=O)c23)CO1	i	i	i	i	i	i	nt
COc1cccc(NC(=O)COC(=O)C2=NN(c3ccccc3)C(=O)CC2)c1	nt	nt	nt	nt	i	nt	nt
COc1cccc2cc(C(C)=O)c(=O)oc12	i	i	i	i	i	i	nt
Cc1nn(-c2ccc(F)cc2)c2sc(C(=O)OC3CCOC3=O)cc12 (centres undefined)	35	i	i	i	i	i	28
COc1cccc(Nc2nc(-c3ccc(O)cc3)cs2)c1	i	i	i	i	i	i	nt
COC(=O)C(Cc1ccc(O)cc1)NC(=O)c1ccc2c(c1)OCCO2 (centres undefined)	i	i	i	i	i	i	nt
c1ccc(CN2CCN(CCCNc3ccc4nnc(-c5ccccc5)n4n3)CC2)cc1	38	i	36	i	i	i	29	LYPLA1 conf=38
O=C(c1ccco1)N1CCN(C(=S)Nc2ccc(F)c(Cl)c2)CC1	66	i	i	i	i	i	68	LYPLA2 ABPP=i
COCCCNC(=O)Cn1cnc2c(OCc3ccccc3)ncnc21	nt	nt	nt	nt	i	nt	nt
CC(C)(C)OC(=O)NCCCCCc1nnc(SCc2c(F)cccc2Cl)o1	40	i	25	i	i	i	44	LYPLA1 conf=41
Cc1ccc(-c2noc(C3CCCN(C(=O)c4ccc(C(C)(C)C)cc4)C3)n2)o1 (centres undefined)	36	i	20	i	i	i	37	LYPLA1 conf=23
COc1ccc(CC(C)N2CCN(Cc3ccccc3)CC2)cc1OC (centres undefined)	28	i	25	i	i	i	i	LYPLA1 conf=i
O=C(C1CCN(S(=O)(=O)c2cccs2)CC1)N1CCN(c2ccccc2)CC1	i	i	i	i	i	i	nt
CC(=O)Nc1ccc(Nc2c3c4c(cccc4n(C)c2=O)C(=O)c2ccccc2-3)cc1	29	i	21	i	19	33	i	LYPLA1 conf=i;PAD4 FP conf=23
O=C(NC(=S)Nc1sc2c(c1C(=O)O)CCCC2)c1ccccc1	96	i	78	i	i	i	87	LYPLA1 conf=71
O=S(=O)(NC1CC1)c1ccccc1	i	i	i	i	i	i	nt
COc1cccc(NC(=O)COC(=O)c2c(C)nn(-c3ccccc3)c2C)c1	49	nt	i	nt	i	i	42
CCCOc1ccc(-c2c(=O)n(O)c3ccccc3[n+]2[O-])cc1	50	i	i	i	i	i	i
CCCCCCCCCCCCCCCC[n+]1cccc2ccccc21	32	i	i	i	i	i	57
COc1ccc(-n2nc(C(=O)NCC(=O)N3CCN(c4cccc(Cl)c4)CC3)c3ccccc3c2=O)c(OC)c1	83	i	49	i	i	i	68	LYPLA1 conf=49
O=C(NCc1ccccn1)c1ccccc1OCc1ccc(Cl)cc1Cl	i	nt	i	nt	i	i	nt
COc1ccc(N2CCN(C(=O)CCCCCn3c(=O)[nH]c4ccsc4c3=O)CC2)cc1	27	i	19	i	i	i	29	LYPLA1 conf=46
CCOC(=O)c1c(C)oc2c1c(C=NC1CCS(=O)(=O)C1)c(O)c1ccccc12 (centres undefined)	i	i	i	i	i	i	nt
O=C(CN(C(=O)c1csnn1)c1ccc(F)c(Cl)c1)NCc1ccc2c(c1)OCO2	i	i	i	i	i	i	nt
CCC(C)c1ccccc1N1CC(C(=O)Nc2ccc(S(=O)(=O)N3CCOCC3)cc2)CC1=O (centres undefined)	i	i	i	i	i	i	nt
SMILES	LYPLA2 inh	GSTO1 counter	LYPLA1 counter	Fam108B counter	PAD4 inh	PME-1 primary	LYPLA2 confirm	others
COc1ccc(NS(=O)(=O)c2ccc(C)c(C(=O)N3CCCCCCC3)c2)cc1	i	i	i	i	i	i	nt
COc1cc2c(cc1OC)C(COc1cccc(C(F)(F)F)c1)NCC2 (centres undefined)	i	i	i	i	i	i	nt
O=C(O)c1ccccc1NCc1ccco1	i	i	i	i	i	i	nt
O=C(CCCCn1c(=O)[nH]c2ccccc2c1=O)N1CCN(c2cccc(C(F)(F)F)c2)CC1	83	i	20	i	i	i	73	LYPLA1 conf=22
Cc1ccc(N(CC(=O)Nc2ccc(C)cn2)S(=O)(=O)c2c(C)nn(C)c2C)cc1	i	36	16	i	49	i	nt	LYPLA1 conf=i;PAD4 FP conf=i
Cc1ccc(-c2ccccc2NC(=O)CS(=O)CC(=O)Nc2ccc(C)c(Cl)c2)o1 (centres undefined)	59	i	46	i	113	45	i	LYPLA1 conf=i;PAD4 FP conf=i
O=C(Nc1ccc(N2CCN(C(=O)c3cccs3)CC2)cc1)c1ccccc1F	27	i	i	i	i	i	i
OC(COc1ccc(Cl)cc1)CN1CCN(c2cccc(Cl)c2)CC1 (centres undefined)	59	i	20	i	i	i	62	LYPLA1 conf=27
Cc1c(CCC(=O)NCCCC(=O)O)c(=O)oc2cc3oc4c(c3cc12)CCCC4	i	i	i	i	i	i	nt
Cn1cc(C(=O)NCCN2CCN(c3cccc(Cl)c3)CC2)c2c3ccccc3n(C)c2c1=O	26	i	i	i	i	i	35
O=C(NCCNC(=O)c1ccco1)c1ccc(Cl)c(Cl)c1	i	i	i	i	i	i	nt
CCOc1ccc(C(C)NC(=O)c2cc(=O)[nH]c3ccccc23)cc1OCC (centres undefined)	i	i	i	i	i	i	nt
CCN(Cc1ccccc1)C(=O)CN1C(=O)NC(CC)(c2ccc(F)cc2)C1=O (centres undefined)	i	i	i	i	i	i	nt

Bioassay records from PubChem BioAssay.
